This excerpt belongs to a sample that is enriched for hits.
Pf apPOL block: Pf-apPOL inhibitors, biochemical, fluorescence | Plasmodium falciparum apicoplast DNA polymerase (apPOL) | Recombinant Pf-apPOL, molecular beacon fluorescence, 1.5 h | inhibition, % at 10 µM | actives 0.25% (n = 210,000)
mHTT-CaM PPI inh: mutant huntingtin-calmodulin interaction inhibitors – biochemical, AlphaScreen, primary screen; P42858; AlphaScreen His-mHTT/GST-CaM binding, luminescence; inhibition, % at 15 µM; actives 3.6% (n = 190,000);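 also: 0% = both proteins with DMSO and 100% = one protein alone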
The depositor's hits bear a star. Rule as the data show it: active = inhibition above about 50%; inactive = the rest.

Results for COc1ccc(C(=O)NC(c2ccc(OC)c(OC)c2)c2cc(Cl)c3cccnc3c2O)cc1 (stereo unspecified) ?
Pf apPOL block: 2; mHTT-CaM PPI inh: 72*

Results for O=C(NCCN1CCOCC1)C1CCN(c2ccc(Cl)c(Cl)c2)C1=O (stereo unspecified) ?
Pf apPOL block: -5; mHTT-CaM PPI inh: 32

How did Cc1ccc(S(=O)(=O)N2CCC(=O)N([C@H](COCc3cccc(C(F)(F)F)c3)Cc3ccccc3)CC2)cc1 do in these assays?
Pf apPOL block: -4; mHTT-CaM PPI inh: 6

How did Cc1ccc(C(=O)N2CCc3c(c(-c4nc(-c5cccc(F)c5)no4)nn3C)C2)c(C)c1 do in these assays?
Pf apPOL block: -3; mHTT-CaM PPI inh: 0

How did O=C(c1cc2sc(Br)cc2n1CC1CCCCO1)N1CCCC1 (stereo unspecified) do in these assays?
Pf apPOL block: -13; mHTT-CaM PPI inh: 70*

How did Cc1[nH]c2ccccc2c1CN1CCc2ccccc2C1 do in these assays?
Pf apPOL block: -5; mHTT-CaM PPI inh: 62*

What do the screens show for `CCNC(=O)c1ccc(-c2csc(CC)n2)cc1`?
Pf apPOL block: -4; mHTT-CaM PPI inh: -9

Results for CC(C)CC(C(=O)Nc1cccc(C(F)(F)F)c1)N1C(=O)c2ccccc2C1=O (stereo unspecified) ?
Pf apPOL block: -1; mHTT-CaM PPI inh: 57*

What do the screens show for `CN(C)c1ccc(CCCNS(=O)(=O)Cc2cccc(Cl)c2)cc1`?
Pf apPOL block: -27; mHTT-CaM PPI inh: 43

What do the screens show for `COC(=O)C1CN(CCc2ccccc2)CCS(=O)(=O)N1Cc1ccc(C(F)(F)F)cc1` (stereo unspecified)?
Pf apPOL block: -1; mHTT-CaM PPI inh: 77*

What do the screens show for `Cc1ccccc1C(=O)Nc1ccc(N2CCCC2)cc1`?
Pf apPOL block: -34; mHTT-CaM PPI inh: 34

Results for COc1cccc(S(=O)(=O)Nc2ccc(C(=O)N3CC(C)CC(C)C3)cc2)c1 (stereo unspecified) ?
Pf apPOL block: -2; mHTT-CaM PPI inh: 1

How did Cc1ccc(NC2=CC(c3cccc([N+](=O)[O-])c3)N(c3ccc(C)cc3)C2=O)cc1 (stereo unspecified) do in these assays?
Pf apPOL block: 9; mHTT-CaM PPI inh: 8

What do the screens show for `Cn1c(N2CCCC(C(=O)NCCC3=CCCCC3)C2)cc(=O)n(C)c1=O` (stereo unspecified)?
Pf apPOL block: 0; mHTT-CaM PPI inh: 11

How did COc1ccc2nc(C)cc(N)c2c1 do in these assays?
Pf apPOL block: -40; mHTT-CaM PPI inh: -1

Results for COc1cncc(C(=O)Nc2ccccc2)c1 ?
Pf apPOL block: -2; mHTT-CaM PPI inh: -18

How did CCN(CC)CC(O)COCC12CC3CC(CC(C3)C1)C2 (stereo unspecified) do in these assays?
Pf apPOL block: -1; mHTT-CaM PPI inh: -2

How did CCC(=O)N1CCc2cc(Br)cc(S(=O)(=O)CCC(=O)NC(C)(C)C)c21 do in these assays?
Pf apPOL block: -5; mHTT-CaM PPI inh: 0

How did N#CSC(CS(=O)(=O)c1ccc([N+](=O)[O-])cc1)c1ccccc1 (stereo unspecified) do in these assays?
Pf apPOL block: -10; mHTT-CaM PPI inh: 62*

Results for Brc1ccc(Nc2nc(NCc3ccco3)c3ccccc3n2)cc1 ?
Pf apPOL block: 1; mHTT-CaM PPI inh: 100*

Results for Cc1ccc(C)c(Oc2cc(NC(=O)CCCn3nc(C)c([N+](=O)[O-])c3C)cc([N+](=O)[O-])c2)c1 ?
Pf apPOL block: 0; mHTT-CaM PPI inh: 1

Results for O=C(O)C1CC=CCC1c1ccc(Cl)cc1Cl (stereo unspecified) ?
Pf apPOL block: -1

How did CCOc1cccc2cc(C(N)=O)c(=NCc3ccccc3)oc12 do in these assays?
Pf apPOL block: -1; mHTT-CaM PPI inh: -2

What do the screens show for `O=[N+]([O-])c1ccc(N2CCSCC2)nc1`?
Pf apPOL block: 66*; mHTT-CaM PPI inh: 0

Results for COc1ccc(C)c2sc(N(CCN3CCOCC3)C(=O)c3ccccc3Cl)nc12 ?
Pf apPOL block: -5; mHTT-CaM PPI inh: 45

What do the screens show for `O=C1OC(c2ccco2)=N/C1=C/C(Cl)=C/c1ccccc1`?
Pf apPOL block: -2; mHTT-CaM PPI inh: 4

Results for N#CC(=Cc1[nH]c2ccccc2c1O)C(N)=NC1CCCCC1 ?
Pf apPOL block: 0; mHTT-CaM PPI inh: 92*

How did O=C(NNC(=O)c1cc2cc(Br)ccc2oc1=O)c1ccc(O)cc1O do in these assays?
Pf apPOL block: 73*; mHTT-CaM PPI inh: 54*

How did CCOc1ccccc1C1CC(c2ccc(Cl)c(Cl)c2)Nc2nc(N)nn21 (stereo unspecified) do in these assays?
Pf apPOL block: -3; mHTT-CaM PPI inh: 100*

How did Cc1cccc(OCC(=O)N2CCCCC2CCN2CCCCC2)c1C (stereo unspecified) do in these assays?
Pf apPOL block: -7; mHTT-CaM PPI inh: 6

What do the screens show for `Cc1ccc(C(=O)N2CCC(c3nc(C(=O)N4CCCCC4)c(C)o3)CC2)cc1C`?
Pf apPOL block: -4; mHTT-CaM PPI inh: 17

Results for CC(=O)N1CCC2(CC1)N=C(c1ccccc1O)CC(c1ccc(C(C)C)cc1)N2 (stereo unspecified) ?
Pf apPOL block: -5; mHTT-CaM PPI inh: 7

What do the screens show for `CC(C)c1nc2c(c(=O)n1CC(=O)Nc1ccccc1F)CCN(Cc1ccccc1)C2`?
Pf apPOL block: -1; mHTT-CaM PPI inh: 9

What do the screens show for `CCn1c(=O)c(-c2ccc(C(=O)Nc3ccc(C)c(C)c3)cc2)nc2cccnc21`?
Pf apPOL block: -3; mHTT-CaM PPI inh: 18

What do the screens show for `OCC(O)Cn1c2ccc(Br)cc2c2cc(Br)cc(Br)c21` (stereo unspecified)?
Pf apPOL block: 3; mHTT-CaM PPI inh: 98*

How did Cn1ccc2c(N3CCCCCCC3)cc3c(c21)C1CCC3O1 (stereo unspecified) do in these assays?
Pf apPOL block: 0; mHTT-CaM PPI inh: 71*

What do the screens show for `O=C(C1CCCCC1)N1CCN(c2[nH]ncc2-c2ccncc2)CC1`?
Pf apPOL block: 0; mHTT-CaM PPI inh: -3

How did CCc1ccc(C(=O)CSc2nnc(-c3cccc(Br)c3)o2)cc1 do in these assays?
Pf apPOL block: -3; mHTT-CaM PPI inh: -2

Results for COc1ccccc1C(CC(=O)N1CCCC1)c1ccc2c(c1)OCO2 (stereo unspecified) ?
Pf apPOL block: 2; mHTT-CaM PPI inh: 6

What do the screens show for `OCCN(CCO)CC(O)COc1ccc(C23CC4CC(CC(C4)C2)C3)cc1` (stereo unspecified)?
Pf apPOL block: -1; mHTT-CaM PPI inh: 15

Results for COc1ccc(S(=O)(=O)CCC(=O)Nc2ccc(Br)cc2F)cc1 ?
Pf apPOL block: -6; mHTT-CaM PPI inh: -10

What do the screens show for `Cc1ccc(C2CC(c3ccc(C)c(C)c3)Nc3nnnn32)cc1` (stereo unspecified)?
Pf apPOL block: 6; mHTT-CaM PPI inh: -3

How did CCN1CCN(C(=O)C2CCN(c3nc4ccc(-c5cncnc5)nc4s3)CC2)CC1 do in these assays?
Pf apPOL block: 0; mHTT-CaM PPI inh: 18

Results for Cn1ncc(N2CCCC(C(=O)NCCCN3CCCc4ccccc43)C2)cc1=O (stereo unspecified) ?
Pf apPOL block: -2; mHTT-CaM PPI inh: 75*

How did COc1cc(/C=C2/C(=O)N(c3ccccc3)N=C2C)c([N+](=O)[O-])cc1OC do in these assays?
Pf apPOL block: -5; mHTT-CaM PPI inh: 0

Results for O=C(Cc1cccs1)N1CCc2cc(-c3ccno3)ccc21 ?
Pf apPOL block: -4; mHTT-CaM PPI inh: -6

How did O=C(COc1ccc(F)cc1)N1CCN(C(=O)COc2ccc(F)cc2)CC1 do in these assays?
Pf apPOL block: 7; mHTT-CaM PPI inh: -2

What do the screens show for `CC1C(=O)N(Cc2cn(CC3CCCCC3)nn2)CCS(=O)(=O)N1Cc1ccc(-c2ccncc2)cc1` (stereo unspecified)?
Pf apPOL block: 10; mHTT-CaM PPI inh: 40
